The nature of test [1]: blockers of polyQ-driven CASP3 activation – cell-based (AID 1583). As to conditions: polyglutamine-induced caspase-3 activation, cell assay; stronger effect = higher value;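 tested at 10 µM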.
The nature of test [2]: yeast 75Q aggregation reduction – 75Q-TubU reporter (AID 1593). As to conditions: Yeast 75Q polyglutamine aggregation reporter.
The nature of test [3]: restoration of touch response, mutant HTT neurons – whole organism, C. elegans mechanosensory neurons, N-terminal huntingtin (AID 1599). As to conditions: C. elegans polyQ-huntingtin mechanosensory neurons, stronger effect = higher value.
The nature of test [4]: blockers of cytochrome c efflux from mitochondria – biochemical, purified mitochondria (AID 1603).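 Further: mouse liver mitochondria challenged with calcium chloride; signal normalized to the plate average as 100%.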 As to conditions: stronger effect = lower value.
The nature of test [5]: polyglutamine aggregate formation blockers (AID 1604). As to conditions: polyglutamine-induced protein aggregation inhibition assay; stronger effect = higher value; tested at 2.5 µM.
Test [6] in a line: glutamate transport activators, MN-1 cells, MN-1 cell line (AID 1612).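 Further: tested at 1 µM final; 0% = mean of DMSO vehicle wells on each plate; positive means more glutamate uptake than control and negative means less.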 Particulars: MN-1 motor neuron cells, stronger effect = higher value.
Test [7] is described as follows: GFP-Q80 aggregate reduction, neuronal-like cells, cell-based, NGF-treated PC12, GFPQ80 (AID 1614).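 Further: lower means fewer inclusions and 0 means no inclusions at all.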 As to conditions: PC12 NGF-treated GFP-polyQ80 inclusion reduction.
A short description of test [8]: 75Q-TubH aggregate inhibition, S. cerevisiae, yeast (AID 1616). As to conditions: S. cerevisiae 75Q-TubH polyglutamine aggregation suppression; stronger effect = higher value.
Test [9] is described as follows: P. berghei load reduction in hepatocytes – cell-based, HepG2, luciferase luminescence, HepG2 viability, primary screen (AID 624349).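 Further: 100% = mean of DMSO negative control wells on the same plate.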 Particulars: P. berghei liver stage in HepG2, luciferase luminescence, concentration not given here; parasite load remaining: stronger effect = lower value; viability: measured here: HepG2 viability without parasites.
Test [10] can be described thus: EMT-state selective cytotoxicity in co-culture – imaging, PC-3E GFP, TEM4-18 mCherry, primary screen (AID 1345086;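 active means compounds killing one labelled cell type while sparing the other, by normalised counts and ratio limits, not self-fluorescent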;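 on all read-outs here: cells exposed to compound for 72 h before imaging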;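 on red/green cell ratio (normalised): normalised mesenchymal count divided by normalised epithelial count so high means epithelial killing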). As to conditions: PC-3E GFP / TEM4-18 mCherry co-culture, imaging cell counts, at 1 µM; for red/green cell ratio (normalised): actives lie on both sides, counts scaled to control wells, 1 = unselective.
The nature of test [11]: viability loss with induced miR-34 in A549 – imaging, A549 dox-inducible miR-34, nuclei and caspase counts, primary screen (AID 1347080;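 active means compounds whose cell count with miR-34 switched on is under 0.7 times the count with it off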). Particulars: A549 miR-34 inducible, Hoechst nuclei count, 48 h.
Where [12] appears, read: measured here: epithelial PC-3E GFP cell survival.
The mark [13] stands for this setting: measured here: mesenchymal TEM4-18 mCherry cell survival.
[14] abbreviates: stronger effect = lower value, cell number ratio, induced over uninduced.
The mark [15] stands for this setting: measured here: relative caspase fold change +Dox/-Dox.
[16] abbreviates: measured here: total cells with miR-34 induction, stronger effect = lower value.
Setting [17] is: measured here: total cells without miR-34 induction.

Here are results for five compounds from PubChem BioAssay.

“And” between values parts separate entries of the source, which are not always exact repeats. Equal values may be shown once. For some of these results: Entries with a potency or affinity are not part of this list. More than one record can exist for a structure, and the calls need not agree. The source made the active and inactive calls. Unless noted, no stated cut-off is given here; in the data, active means parasite load remaining mostly below about 12% (no sharp cut-off); inactive means mostly above about 10%.

Regarding `CCN1CCN(C(=O)NC(C(=O)NC2C(=O)N3C(C(=O)O)=C(CSc4nnnn4C)CSC23)c2ccc(O)cc2)C(=O)C1=O` (configuration not stated), in test [1], the inhibition (commonly the drop in the measured response relative to a control, in per cent) is 16.1%. The same compound registered a score in test [2] of 1.1. For the same compound, the rescue above control in test [3] is -10. In addition, the cytochrome c release ratio in test [4] turned out to be 0.84. Besides, in test [5], the inhibition of aggregation stood at 50.2%. In test [6], the glutamate uptake change stood at 15.1%. The same compound had an inclusion score in [7] of 2. The aggregation suppression score in [8] stood at 1.47. In addition, in test [9], the parasite load remaining is 146% (inactive) and 45.3% (inactive). In [9], the viability (in general, a read-out of living cells in per cent, often relative to untreated cells) is 72.7% and 103%. Besides, the red/green cell ratio (normalised) in [10] was 1.23 (inactive). In addition, the values for the normalised cell number in test [10] (setting [12]) and in test [10] (setting [13]) were 0.99 and 1.22, respectively. The fold change in [11] (setting [14]) is 0.914 (inactive); in test [11] (setting [15]), 3.35. In addition, the cell count in test [11] (setting [16]) is 12000; in [11] (setting [17]), 13100.
In the case of `CCCC1O[C@@H]2CC3C4CCC5=CC(=O)C=CC5(C)C4[C@@H](O)CC3(C)[C@]2(C(=O)CO)O1` (some centres not stated), the inhibition in test [1] turned out to be 18.7%. For the same compound, the score in [2] turned out to be 1.33. In test [3], this compound registered a rescue above control of -3.37. Also, in [4], the cytochrome c release ratio is 1.5. In [5], this compound gave an inhibition of aggregation of 69.2%. In addition, the glutamate uptake change in [6] was -4.39%. The compound also came in with an inclusion score in [7] of 2. Further, the aggregation suppression score in test [8] stood at 1.53. Also, the parasite load remaining in test [9] was 34.5% (inactive) and 13.1% (inactive). Moreover, the viability in [9] worked out at 88.8%. For the same compound, the red/green cell ratio (normalised) in test [10] was 1.29 (inactive). Besides, the normalised cell number in [10] (setting [12]) stood at 0.99; in test [10] (setting [13]), 1.27. Moreover, the figures for the fold change in [11] (setting [14]) and in [11] (setting [15]) were 0.872 (inactive) and 1.29, respectively. Moreover, the results for the cell count in [11] (setting [16]) and in [11] (setting [17]) were 6800 and 7800, respectively.
In test [1], `C[C@H](CCC(=O)O)[C@H]1CCC2C3C(CC[C@@]21C)[C@@]1(C)CC[C@@H](O)C[C@H]1C[C@H]3O` (some centres not stated) registered an inhibition of 13.5%. The compound also gave a score in [2] of -0.55. The rescue above control in [3] is -0.69. In test [4], the cytochrome c release ratio turned out to be 0.92. This compound showed an inhibition of aggregation in test [5] of 21.1%. In addition, the glutamate uptake change in test [6] was -19.3%. The aggregation suppression score in test [8] was 0.165. Further, the parasite load remaining in test [9] is 96.5% (inactive) and 33.9% (inactive). Further, the viability in test [9] was 70.7% and 87%. Further, the red/green cell ratio (normalised) in test [10] was 1.27 (inactive). Also, the normalised cell number in test [10] (setting [12]) came to 0.99; in test [10] (setting [13]), 1.25. Further, the fold change is 0.893 (inactive) in test [11] (setting [14]) and 3.03 in test [11] (setting [15]). Further, the cell count was determined as 10800 in test [11] (setting [16]) and 12100 in test [11] (setting [17]).
Take `CC[C@H]1CN2CCc3cc(OC)c(OC)cc3C2C[C@@H]1CC1NCCc2cc(OC)c(OC)cc21` (some centres not stated): the inhibition in test [1] worked out at 43.8%. The same compound yielded a score in test [2] of 1.69. The compound also returned a rescue above control in test [3] of -0.41. Moreover, the cytochrome c release ratio in test [4] turned out to be 1.03. In test [5], this compound yielded an inhibition of aggregation of 67.5%. In addition, the glutamate uptake change in test [6] is -39.3%. The compound also displayed an aggregation suppression score in test [8] of 1.03. Further, the parasite load remaining in test [9] was -0.06% (active) and -0.06% (inactive). In addition, the viability in test [9] is 69.1% and 43.7%. The red/green cell ratio (normalised) in test [10] is 0.69 (inactive). For the same compound, the normalised cell number in test [10] (setting [12]) came out at 0.22; in test [10] (setting [13]), 0.15. The values for the fold change in [11] (setting [14]) and in [11] (setting [15]) were 1.07 (inactive) and 1.51, respectively. The cell count was determined as 2470 in test [11] (setting [16]) and 2320 in [11] (setting [17]).
On to `CC(=O)[C@H]1CCC2C3CCC4=CC(=O)CC[C@]4(C)C3CC[C@@]21C` (some centres not stated), for which the inhibition in test [1] worked out at 41.6%. This compound showed a score in [2] of 0.59. For the same compound, the rescue above control in test [3] was 3.59. In addition, the cytochrome c release ratio in test [4] was 1.24. Also, the inhibition of aggregation in test [5] amounted to 84.5%. Also, the glutamate uptake change in [6] is -1.48%. Further, the aggregation suppression score in [8] worked out at 0.333. The parasite load remaining in test [9] was 49.3% (inactive) and 27.2% (inactive). For the same compound, in [9], the viability is 66.1% and 99.4%. In addition, the red/green cell ratio (normalised) in [10] was 0.96 (inactive). Besides, the normalised cell number in test [10] (setting [12]) worked out at 1.15; in test [10] (setting [13]) it was 1.11. Further, the fold change in [11] (setting [14]) was 0.856 (inactive); in test [11] (setting [15]) it was 1.4. In addition, the cell count was determined as 9840 in [11] (setting [16]) and 11500 in test [11] (setting [17]).
